The source of these data is PubChem BioAssay AID778 (Sanford-Burnham Center for Chemical Genomics, 2007).

Molecules are shown by their SMILES. Hit rate of the full screen: of about 96,000 compounds, about 20,000 (21%) were called active. These entries were drawn from the full list. Unmarked numbers belong to inactive results.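 The calls were made as follows: active = CYP2C19 inhibition above a set limit at 5 µM in the primary screen (cut at about 50% in these data); inactive = the rest.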

The target of the assay is Cytochrome P450 2C19 (Homo sapiens) (UniProt P33261). The assay can be described thus: blockers of cytochrome P450 2C19 activity – biochemical, luminescence, ADME assay, primary screen (AID 778).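 Also: plate controls were negative control wells for no effect and 2.5 mM tranylcypromine positive control for full effect.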 Particulars: CYP2C19 Supersomes, luciferin-H EGE luminescence, 30 min; at 5 µM; hits give high values.
Sequence of Cytochrome P450 2C19 (Homo sapiens) (P33261 whole entry, looked up): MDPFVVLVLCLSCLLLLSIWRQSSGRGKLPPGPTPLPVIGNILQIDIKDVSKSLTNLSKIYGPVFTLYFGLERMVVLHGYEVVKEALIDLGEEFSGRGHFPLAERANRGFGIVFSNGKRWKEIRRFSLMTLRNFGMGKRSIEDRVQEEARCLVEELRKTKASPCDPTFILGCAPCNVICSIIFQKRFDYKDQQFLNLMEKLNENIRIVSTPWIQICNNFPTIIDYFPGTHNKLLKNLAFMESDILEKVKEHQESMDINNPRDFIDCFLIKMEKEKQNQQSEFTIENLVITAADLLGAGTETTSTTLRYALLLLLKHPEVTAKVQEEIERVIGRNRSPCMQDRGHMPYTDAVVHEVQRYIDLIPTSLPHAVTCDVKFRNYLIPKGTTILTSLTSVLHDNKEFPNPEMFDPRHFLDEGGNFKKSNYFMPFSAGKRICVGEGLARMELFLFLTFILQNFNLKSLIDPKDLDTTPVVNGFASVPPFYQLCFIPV
As to `Cc1c2cnn(-c3ccccc3)c(=O)c2c(C)n1CCCC(=O)N1CCN(C)CC1`, the inhibition is -16%. Consider `CCn1c(SCC(=O)c2ccc(Cl)s2)nnc1-c1cccs1`, for which the inhibition was 94.2% (active). Regarding `O=C(c1cccc(N2CCCC2=O)c1)N1CCOCC1`, the inhibition was -8.7%. Under `CCOC(=O)c1nn(-c2cccc(C)c2)cc1C(=O)c1ccccc1` stands 75.3% (active). Next, `COCC(=O)Nc1ccc(Br)cc1`: 13%.

Regarding `CN1CCN(Cc2c(O)ccc3c2oc(=O)c2ccccc23)CC1`, the inhibition is -0.1%. In the case of `COc1ccc(-c2nc3n(c2Br)CCC3)cc1`, the inhibition was 32.9%. Next, `CN(C)CC(O)COc1ccc(C(C)(C)c2ccc(OCC(O)CN(C)C)cc2)cc1` (configuration not stated): -7.2%; `CCCCn1c(SCC(=O)NCC2CCCO2)nc2ccc(N3CCOCC3)cc2c1=O` (configuration not stated): 34.3%; `CN(CC(=O)NC1CCCCC1)S(=O)(=O)c1cccc2cccnc12`: 57.6% (active). Under `CN1C(=O)CC(N2CCN(c3ccccn3)CC2)C1=O` (configuration not stated) stands 17.8%; under `N=c1oc2ccccc2cc1C(=O)N/N=C/c1ccccc1`, 31.7%; under `Cc1ccc(NC(=S)NCCN2CCOCC2)cc1`, 23%. Next, `CC(C)=CC(=O)Nc1nnc(-c2ccc(F)cc2)s1`: 4.7%; `C/C(=N\c1nc2ccccc2n1C)c1cc(Cl)ccc1O`: -5.8%.

Regarding `CC1(C)CC(=O)c2cc(OCC(=O)NCC3CCCO3)ccc2O1` (configuration not stated), the inhibition was 16.2%. `O=C(CSc1nnc(-c2ccco2)o1)NCC(=O)c1ccccc1`: the inhibition was 0.5%. Next, `Cc1ccc2[nH]c(=O)c(CN(CCCN(C)C)C(=O)Nc3cccc(Cl)c3)cc2c1`: -4.4%; `CC(C)OC(=O)C(C#N)c1nc2ccccc2nc1N1CCN(Cc2ccc3c(c2)OCO3)CC1` (configuration not stated): 2.4%. Next, `Cn1c(=O)cc(OCCCC(=O)N2CCN(c3ccccn3)CC2)c2ccccc21`: 30.2%. Next, `O=C1c2ccccc2C(=O)N1CCC(c1ccccc1)c1ccco1` (configuration not stated): 22.9%; `O=C(/C=C\NCC(=O)c1ccccc1)c1ccccc1`: 46.4%. Take `Cc1nnc(N(Cc2ccco2)C(=O)c2ccno2)s1`: the inhibition is 80.5% (active). As for `N#C/C(=C(/O)COc1cccc2ccccc12)c1nc2ccccc2[nH]1`, the inhibition is 12%.

For `CCN(CC(=O)NC1CCS(=O)(=O)C1)c1nc(-c2cccnc2)nc2ccccc12` (configuration not stated), the inhibition was 4.6%. Next, `ON=C1/C(=N\O)CC2(C/C1=N/O)OCCO2`: -10.5%; `CCCCC(=O)Nc1ccc(C(=O)NCCCn2ccnc2)cc1`: 37.9%; `CC(=O)Nc1cc2ccc(OC(C)=O)cc2oc1=O`: 8%.

`CCCCCCc1cc2cc(-c3nnc(-c4ccccc4)o3)c(=O)oc2cc1O`: the inhibition was 27.4%. Under `Cn1c(=O)c2c(ncn2CC(=O)N2CCN(c3ccccc3)CC2)n(C)c1=O` stands 4.9%; under `CCOCCOC(=O)C1=C(C)N(C)C(=O)NC1c1ccccc1F` (configuration not stated), 47.5%.

With `CCC(CC)C(=O)Nc1cccc(C(=O)N2CCCC2)c1`, the inhibition is 15.4%. Under `N#Cc1cccc(NC(=O)CCC2CCCC2)c1` stands 73.6% (active). Take `Cc1cc(C)cc(N(CC(=O)N2CC=C(c3ccccc3)CC2)S(=O)(=O)c2c(C)noc2C)c1`: the inhibition is 89.1% (active). Next, `C=CCn1c(=N)n(CC(O)COc2ccc(OC)cc2)c2ccccc21` (configuration not stated): 12.4%; `COc1ccc(-c2[nH]nc3c2C(c2ccncc2)C(C#N)=C(N)O3)cc1` (configuration not stated): -1.2%. Next, `CCOC(=O)CN1C(=O)C(=O)c2cc(C)ccc21`: -2.2%; `O=C(Cn1cc(/C=N/NC(=O)c2cccc(C(F)(F)F)c2)c2ccccc21)Nc1ccc(F)cc1`: 9.9%; `Cc1cn(COC/C=C/c2ccccc2)c(=O)[nH]c1=O`: 24.1%.

As to `CN(CC#CCC(c1ccccc1)c1ccccc1)C(C)(C)C`, the inhibition is 46.1%. For the compound `CC(C)OC(=O)c1cc(NC(=O)C2C3CCC(O3)C2C(=O)O)cc(C(=O)OC(C)C)c1` (configuration not stated), the inhibition was 77.9% (active). Turning to `N#Cc1ccc(Oc2cc(C(F)(F)F)nc(-c3ccccn3)n2)cc1`, the inhibition is 6.7%. Under `Cn1c(SCC(=O)C(C)(C)C)nnc1-c1ccccn1` stands 33.5%; under `COc1ccc(CN2CN(C(C)C)CSC2=S)cc1`, 8.5%. Next, `CS(=O)(=O)N(CC(=O)NCc1ccco1)c1ccc2c(c1)OCO2`: 59.5% (active); `O=c1c2c(nc3nc[nH]n13)CCC2`: -17.9%. Under `Cc1cc(Cl)c(S(=O)(=O)NCc2cccnc2)cc1OCC(N)=O` stands -7.3%; under `CC(=O)Oc1ccc(C)cc1N1C(=O)c2ccc(C(=O)O)cc2C1=O`, -15.2%. In the case of `O=c1c2ccccc2nnn1CSc1nc2sc3c(c2c(=O)n1CC1CCCO1)CCC3` (configuration not stated), the inhibition is 56.4% (active). Next, `COCCn1c(CN2CCC(Cc3ccccc3)CC2)nc2c1c(=O)n(C)c(=O)n2C`: 49.4%; `Cc1nnc(SCC(N)=O)n1CC1CCCO1` (configuration not stated): 8%.

For the compound `CCc1ccccc1N(CC(=O)N1CCN(c2ccccc2F)CC1)S(C)(=O)=O`, the inhibition is -6.6%. Under `COc1ccc(N2C(=O)CC(N3CCC(C(N)=O)CC3)C2=O)cc1` (configuration not stated) stands -28.9%; under `CC(C)CNS(=O)(=O)c1ccc(OCC(=O)Nc2ccc3c(c2)OCO3)c(Cl)c1`, -1%. As to `CCOC(=O)c1c(C)[nH]c(C(=O)NCc2ccccc2OC)c1C`, the inhibition is 44.3%. Under `Cc1cc(C)c(C#N)c(SCS(=O)c2ccc(C(C)(C)C)cc2)n1` (configuration not stated) stands 78.5% (active); under `COc1ccc(NC(=O)c2sccc2SCC#N)cc1`, 24.1%; under `CCOc1[nH]n(-c2ccc(Cl)cc2)c(=O)c1C=Nc1ccc(O)cc1`, 13.5%.

Take `COC(=O)c1ccc(NC(=O)CSc2nnc(CNc3ccc(OC)cc3)n2C)cc1`: the inhibition was 29.7%.

On to `Cc1ccc(NC2(C#N)C(=O)Nc3ccccc32)cc1` (configuration not stated), for which the inhibition is 60.3% (active). Under `COC(=O)c1sc(NC(=O)c2csc3c2CCCC3)nc1C` stands -10.6%; under `C=CCNC(=O)c1cc(-c2ccccc2O)on1`, 45.7%. Under `CCOC(=O)C(C)Sc1nc2ccccc2c(=O)n1CC1CCCCC1` (configuration not stated) stands 71.3% (active). `c1ccc2c(c1)C(=NC1CCCCC1)NC2=NC1CCCCC1`: the inhibition was 4.5%.

In the case of `CN1CCN(S(=O)(=O)c2ccc(NC(=O)c3ccco3)cc2)CC1`, the inhibition was -15.6%.

In the case of `CCCSc1nc2c(c(=O)n(C)c(=O)n2C)n1Cc1ccc(C)cc1`, the inhibition was 17.6%.

For the compound `N#CCCn1cnc2ccccc21`, the inhibition was 1.7%. Under `COc1ccccc1NC(=O)C1=C(C)Nc2nnnn2C1c1cccc(Br)c1` (configuration not stated) stands 37.1%; under `CC(c1ccco1)N(C(=O)Nc1ccccc1)C1CCCCC1` (configuration not stated), 76.2% (active); under `COc1ccc(-c2cc(C(=O)NC(C(=O)O)C(C)C)c(C)o2)cc1OC` (configuration not stated), 6.4%. Next, `Cc1cc(=O)[nH]c(SCC(=O)N2c3ccccc3CC2C)n1` (configuration not stated): 1.8%; `Cn1c(-c2sc3cc(C(F)(F)F)cnc3c2-c2ccccc2)n[nH]c1=S`: 47.3%. As to `CCCNC(=O)CN(Cc1ccccc1F)S(=O)(=O)c1ccc(C)cc1`, the inhibition was 64.4% (active). With `Cc1cc(O)cc(O)c1C(=O)Cc1cnn(-c2ccccc2)c1`, the inhibition is 56.7% (active). Next, `COc1ccc(C2CC(=O)n3c(nc4ccccc43)S2)cc1OC` (configuration not stated): 11.9%; `CCNC(=O)c1sccc1-n1cccc1`: 16.3%. Under `Cc1c(NC(=O)c2cc(-c3ccc(Cl)s3)nc3ccccc23)c(=O)n(-c2ccccc2)n1C` stands 18.3%. As to `Nc1nnc(C2CCCC2)s1`, the inhibition was 8.1%.

For `COC(=O)c1ccc(NCC(=O)c2ccccc2)cc1`, the inhibition is 64.3% (active). Under `CCOC(=O)c1cc2sccc2n1Cc1ccc(C#N)cc1` stands 96.9% (active); under `Cc1n[nH]c(=O)n1-c1ccc(Oc2ccccc2)cc1`, 18.5%; under `COc1ccc(N(CCC#N)S(=O)(=O)c2ccc(Cl)cc2)cc1`, 49.6%. Next, `CCOC(=O)C1=C(CSc2nnnn2C)N(C)C(=O)NC1c1ccccc1` (configuration not stated): 79.5% (active). Under `CCOc1ccc2nc(N3CCCN(C(=O)Nc4ccccc4C)CC3)c(C#N)cc2c1` stands 89.4% (active); under `Cc1ccc(CNC(=O)CN2CCN(Cc3ccc(Cl)cc3)C2=O)cc1`, 15.1%. For `CN(C)/C=C1/Nc2ccccc2C1=O`, the inhibition was 14.3%. On to `COc1ccc(Cc2nnc(NC(=O)Cc3cccs3)s2)cc1`, for which the inhibition is 17.2%. Next, `CCOC(=O)N1CCN(C(=O)c2ccc3c(c2)N(Cc2ccc(C)cc2)CCS3)CC1`: 30%; `CCC1CCCCN1CCCNC(=O)Cn1nc(-c2ccccc2)ccc1=O` (configuration not stated): -1.3%; `Cc1[nH]n(-c2ccc([N+](=O)[O-])cc2)c(=O)c1C=NCCN1CCN(C(=O)c2ccccc2F)CC1`: 9.2%. Next, `Cc1ccc(N2C(=O)CC(NCc3ccc4c(c3)OCO4)C2=O)cc1Cl` (configuration not stated): 85% (active). Next, `O=C(CCCn1c(SCC(=O)c2ccc(F)cc2)nc2ccccc2c1=O)NCc1ccco1`: 70% (active); `O=C(OCN1C(=O)c2ccccc2C1=O)/C(=C\c1ccco1)NC(=O)c1ccccc1`: 17.6%; `Cc1ccc(OCC(=O)N/N=C/c2ccncc2)cc1`: 96.3% (active). Turning to `CN=C1SC(C(=O)O)CC(=O)N1C` (configuration not stated), the inhibition was -3.4%. Next, `CC(C)C1C2=C(CC(C)(C)CC2=O)ON1c1ccccc1` (configuration not stated): 34.7%.

For `COc1ccc(-n2c(SCC(=O)Nc3ccc4c(c3)OCO4)nnc2C(C)N2CCCCC2)cc1` (configuration not stated), the inhibition was 16.9%.

In the case of `CCCc1[nH]nc2c1C(c1ccc(OC(=O)c3ccco3)cc1)C(C#N)=C(N)O2` (configuration not stated), the inhibition was 43.8%.

Turning to `O=C(CCc1ccccc1)NCc1cccnc1`, the inhibition was 18.2%. As to `NC(=O)C1(N2CCCCC2)CCN(C2CC(=O)N(Cc3ccc(N4CCCC4=O)cc3)C2=O)CC1` (configuration not stated), the inhibition is 22.1%. Next, `COc1ccccc1CNC(=O)C1CCN(S(C)(=O)=O)CC1`: 2.2%. Turning to `Nn1c(Cc2cccc3ccccc23)nnc1SCC(=O)N1CC(=O)Nc2ccccc21`, the inhibition is -8.7%.

In general, inhibition refers to the relative decrease from the control value, in per cent.
